The list is not random: actives were taken first. Their share in the collection is about 10%.
HEK cytotox – Cytotoxic Profiling in HEK 293 Cell Line of Diverse Libraries Using Quantitative High-Throughput Screening | HEK 293 viability, ATP luminescence (CellTiter-Glo), 48-72 h | Potency, µM (highest dose often 115 µM), for inactives: top-dose activity change, negative = cytotoxicity, usual class: inhibitors | 94,000 compounds, 6.6% hits | AID 1345083, 2018; note: nearly all actives have a fitted effect of over 60% in size
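Cells seeded first (HEK 293, 250 cells/well), then compound added by pintool. Incubation ran 48 or 72 hr at 37 degree Celsius. CellTiter-Glo was added and luminescence imaged after 10 min at room temperature.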
Luciferase inh – Firefly luciferase inhibition profiling of diverse chemical library using quantitative high-throughput screening; Potency, µM (highest dose often 115 µM), usual class: inhibitors; 76,000 compounds, 2.5% hits; Luciferin 4-monooxygenase (Photinus pyralis), P08659; purified P. pyralis luciferase, luminescence, biochemical; note: nearly all actives have a fitted effect of over 65% in size
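Luminescence read by CCD imager after adding enzyme (10nM final) to wells holding compound, titrated in qHTS. Substrates 10uM each D-luciferin and ATP; buffer 50mM Tris acetate pH 7.5, 10mM Mg acetate, Tween-20, BSA.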
hNpr1 antagonist – Natriuretic polypeptide receptor (hNpr1) antagonism - Primary qHTS; Atrial natriuretic peptide receptor 1 (Homo sapiens), P16066; HEK293 hNpr1 GloSensor cGMP, ANP-stimulated luminescence; Potency, µM (series often up to 46.3 µM), without a hit: at the highest dose activity change, negative = inhibition, hits mostly inhibitors; 76,000 compounds, 1.6% hits; AID 1347048, 2019; calls by dose curve; note: nearly all actives have a fitted effect of over 60% in size
Target sequence (P16066 whole entry, looked up): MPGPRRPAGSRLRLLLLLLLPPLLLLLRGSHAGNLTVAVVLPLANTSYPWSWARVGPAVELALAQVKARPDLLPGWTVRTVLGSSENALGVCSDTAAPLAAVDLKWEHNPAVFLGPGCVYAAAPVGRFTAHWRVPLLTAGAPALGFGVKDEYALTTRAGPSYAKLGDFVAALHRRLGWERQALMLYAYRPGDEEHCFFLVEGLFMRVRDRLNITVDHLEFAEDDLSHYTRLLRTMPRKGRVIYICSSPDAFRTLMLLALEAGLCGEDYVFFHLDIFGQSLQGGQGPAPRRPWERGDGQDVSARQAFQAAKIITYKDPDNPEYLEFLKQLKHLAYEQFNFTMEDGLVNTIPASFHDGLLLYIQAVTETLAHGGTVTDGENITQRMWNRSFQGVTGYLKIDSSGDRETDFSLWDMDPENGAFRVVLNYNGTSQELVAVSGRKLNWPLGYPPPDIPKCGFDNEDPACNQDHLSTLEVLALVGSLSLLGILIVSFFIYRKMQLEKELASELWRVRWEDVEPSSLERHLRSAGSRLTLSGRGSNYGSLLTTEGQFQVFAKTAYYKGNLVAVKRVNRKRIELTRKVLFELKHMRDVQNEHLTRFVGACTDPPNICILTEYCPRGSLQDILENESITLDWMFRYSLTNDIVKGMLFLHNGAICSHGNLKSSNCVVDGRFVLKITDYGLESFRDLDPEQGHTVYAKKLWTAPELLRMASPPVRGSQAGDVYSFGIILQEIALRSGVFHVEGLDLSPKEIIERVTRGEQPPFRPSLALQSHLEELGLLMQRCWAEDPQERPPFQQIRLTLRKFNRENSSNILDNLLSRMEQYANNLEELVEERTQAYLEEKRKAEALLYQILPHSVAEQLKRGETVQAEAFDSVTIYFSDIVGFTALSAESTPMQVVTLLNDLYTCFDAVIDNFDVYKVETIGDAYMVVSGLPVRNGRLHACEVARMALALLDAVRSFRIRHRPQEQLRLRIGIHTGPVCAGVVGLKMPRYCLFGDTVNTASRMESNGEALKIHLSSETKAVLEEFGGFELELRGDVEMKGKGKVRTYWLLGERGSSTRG
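Compound pre-incubated 30 min at room temperature on GloSensor-loaded HEK293 cells stably carrying hNpr1 and the pGS-40F cGMP biosensor. Stimulation uses hNppA at 0.1 nM final; luminescence is taken at baseline and 20 min post-agonist.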
3T3 cytotox – Cytotoxic Profiling in NIH 3T3 Cell Line of Diverse Libraries Using Quantitative High-Throughput Screening; Potency, µM (top dose mostly 96.7 µM), inactives show at the top dose activity change, negative = cytotoxicity, most hits filed as inhibitors; 94,000 compounds, 4.3% hits; NIH 3T3 viability, CellTiter-Glo ATP luminescence, 48-72 h; note: nearly all actives have a fitted effect of over 55% in size
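Cells were seeded at 400 per well, treated with pin-transferred compound, and kept 48 or 72 hr at 37 °C before CellTiter-Glo addition and luminescence imaging of cellular ATP.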
GPT2 inh – Primary qHTS assay for inhibitors of Glutamate pyruvate transaminase 2 (GPT2). Recombinant GPT2, coupled pyruvate oxidase/HRP Amplex Red fluorescence. 100,000 compounds, 0.25% hits. Potency, µM (titrated, usually from 57.7 µM), for the others: at the top dose activity change, negative = inhibition, most hits filed as inhibitors. AID 1671188, 2021; note: nearly all actives have a fitted effect of over 60% in size
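Fluorescence of coupled pyruvate oxidase/HRP/Amplex Red system (50uM Amplex, 30 min, dark) reports pyruvate formed by GPT2. Enzyme reaction: 10ng/uL GPT2, 2mM L-alanine, 250uM a-KG, 30 min room temperature, pH 7.5; 50uM AOA control.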
The depositor's hits bear a star; i = inactive; u = inconclusive; x = no result given; [ ] = another dose, or the depositor's remark. Unless noted, calls come from the whole dose curve; as a rule, active = well fitted curve in the direction sought with a large enough effect; inconclusive = small, poorly fitted or top-dose-only effect, or another doubt; inactive = no such curve, though single readings can be large; an effect the other way counts as inactive or inconclusive. % is set by controls: 0 for no effect and ±100 for the full control effect; potency is the fitted concentration of half-maximal effect.

SMILES	HEK cytotox	Luciferase inh	hNpr1 antagonist	3T3 cytotox	GPT2 inh
COc1ccc(C(=O)N2CCCN(c3nccc(Nc4ccc(C)cc4)n3)C2)cc1	11µM*	x	x	u	i
CN(C)c1ccc(CN2CCC3(CC2)CC(=O)c2ccccc2O3)cc1	-7%	i	13%	-6%	i
Cc1cc(C)cc(-c2ccc(C=O)cc2)c1	126µM*	x	x	u	-5%[88.5 µM]
Cc1cn2nc(C(=O)N3CCC(C)CC3)cc2c(N(C)Cc2ccccc2)n1	u	i	17%	35µM*	0%
Cc1noc([C@@H]2CN(C(=O)Cc3ccsc3)C[C@H]2C(N)=O)n1	-3%	i	5%	-10%	5%
CN1CCN([C@@H]2[C@H](O)[C@H](CO)O[C@@H]2CN(Cc2ccc(Cl)cc2)Cc2cccc(Cl)c2)CC1	u	i	u	28µM*	0%
COc1ccc(-c2cc3nc4c(c(=O)n3[nH]2)CN(C(=O)c2ccc3[nH]ccc3c2)CC4)cc1	-30%	u	-3%	-12%	i
Cc1nn(-c2ccccc2)c2c1C(C1CC1)N(C1CN(C(=O)c3ccccc3Cl)C1)C2=O (stereo not drawn)	u	x	x	13µM*	x
CC(C)C(=O)Nc1cc(C2CCCC2)nn1C	-8%[172 µM]	x	x	-14%[138 µM]	i
COc1ccc(F)cc1-c1ccc(CN2CCCCC2C(=O)N2CCN(c3ncccn3)CC2)cc1 (stereo not drawn)	45µM*	x	x	u	x
Cc1ccccc1C(=O)N1CCC2(CC1)Cc1ccccc1NC2=O	35µM*	i	25%	u	2%
COc1ccc(C(=O)N2CCCC(Cc3ncc(C)n3Cc3ccccc3)C2)c(OC)c1 (stereo not drawn)	-21%	22µM*	-3%	-7%	-1%
CC(C)CN(CC1CN(C(=O)Nc2ccccc2)CCO1)C(=O)c1ccccc1F (stereo not drawn)	u	i	6%	-24%	-4%
CCCc1cc(N2CCC(NCc3cc(F)c(F)c(F)c3)CC2)nc(C)n1	50µM*	i	8%	u	4%
Cc1ccc(Nc2ccnc(N3CCC(C(=O)NCCCc4ccccc4)CC3)n2)cc1	u	x	x	13µM*	i
O=C(c1ccc(-c2ccccc2CO)nc1)N1CCC(CCc2ccccc2)CC1	u	i	u	u	-16%
O=C(N[C@@H]1CN(C2CCC2)C[C@H]1CO)c1cnccn1	u	i	-3%	-23%	i
O=C(NC1CC1)C1CCN(C(=O)c2ccc(-c3cncnc3)cc2)CC1	1%	x	x	-21%	i
COc1cccc(C(=O)N2CCC3(C2)C(=O)N(CCc2ccccc2)c2ccccc23)c1 (stereo not drawn)	45µM*	i	-11%	u	1%
CCCC1(C(=O)O)CCCN(C(=O)c2cccnc2OCC)C1 (stereo not drawn)	i	i	0%	-20%	-14%
CN(Cc1ccc(N2CCCCC2)cc1)C(=O)CCC[C@H]1NC[C@@H]2C[C@H]1CN(Cc1ccccc1)C2	u	i	-2%	18µM*	i
CCCN1CCc2[nH]cnc2C12CCN(C(=O)CC1C=CS(=O)(=O)C1)CC2 (stereo not drawn)	i	i	7%	-3%	1%
CC(C)(Oc1nn(Cc2cccc(Cl)c2)c2ccccc12)C(=O)N1CCCC1	u	i	-16%[70.6 µM]	50µM*	-19%[88.5 µM]
COc1ccccc1-c1ccc(CN2CCC(N[S+](=O)([O-])c3cccs3)C2)cc1 (stereo not drawn)	u	x	x	u	3%
CC1=C[C@@H](CN2CCN(c3cnccn3)CC2)[C@H](C(C)C)C[C@H]1Cc1nnc(-c2ccccc2)o1	25µM*	i	-30%	u	i
SMILES	HEK cytotox	Luciferase inh	hNpr1 antagonist	3T3 cytotox	GPT2 inh
O=C(C1CC1)N1CCC2(CC1)NCCc1c2[nH]c2ccccc12	-18%	i	3%	-14%	-4%
COc1ccc(-c2nc(C(=O)N3CCOCC3)n3ccccc23)cc1	u	i	16%[70.6 µM]	-21%[138 µM]	i
Cc1ccc(S(=O)(=O)N2CCCC(Cn3c(C)nc4cccnc43)C2)cc1 (stereo not drawn)	u	i	-19%	u	1%
CCc1cc(CN(C)C(=O)c2oc3cc(OC)ccc3c2C)on1	u	i	4%	u	1%
Cc1ccsc1C(=O)NC1CCN(c2cc(-c3ccc(Cl)cc3)[nH]n2)C1 (stereo not drawn)	50µM*	i	-23%	u	-25%
COC1CCC12CCN(C(=O)c1nccc3ccccc13)CC2 (stereo not drawn)	-16%	x	x	2%	i
CC(=O)NC1(C)CCN(Cc2ccc(-c3ccccc3Oc3ccccc3)cc2)C1 (stereo not drawn)	56µM*	i	-4%[70.6 µM]	40µM*	2%[88.5 µM]
CN1CCOc2c(C(=O)NCc3cnn(C)c3)cc(-c3cccnc3)cc21	u	i	-15%[70.6 µM]	35µM*	3%[88.5 µM]
Cc1ccc(-c2noc([C@@H]3Cc4nc[nH]c4CN3Cc3cccs3)n2)cc1	79µM*	28µM*	-18%[70.6 µM]	79µM*	-5%[88.5 µM]
Cc1nc(-c2ccc(OC3CCN(C(=O)NC4CCCCC4)C3)cc2)no1 (stereo not drawn)	u	i	-4%	u	i
O=C(C[C@@H]1CCNC[C@@H]1Cc1cc(-c2ccccc2)on1)NC1CCCCC1	100µM*	i	-10%[70.6 µM]	u	i
N#Cc1ccc2nc([C@H]3CCN(Cc4ccccc4)C3)[nH]c2c1	50µM*	u	2%[70.6 µM]	40µM*	3%[88.5 µM]
O=C(CN1C(=O)C(c2ccccc2)=NC12CCCCCC2)NC1CCCC1	-7%	i	0%	-13%	i
COc1cccc(CNC(=O)N2CCC(c3cc(-c4cccc(OC)c4)n[nH]3)CC2)c1	u	i	u	u	i
Cc1noc(C)c1CC(=O)NC1CCCc2c1[nH]c1ccc(F)cc21 (stereo not drawn)	u	i	-4%	u	0%
CN(C)c1cccc(-c2cnc(NC(=O)C3(c4ccccc4)CC3)c3c2CCO3)c1	u	i	-3%[70.6 µM]	u	i
